Drawing on PubChem BioAssay (NCI), this text covers growth for 16 molecules.

Some test systems named below: T-47D breast; BT-549 breast; MDA-MB-435 melanoma; SW-620 colon; MCF7 breast; HCT-116 colon; HCC-2998 colon; KM12 colon.
Assay in all cases: NCI-60 one-dose screen, 48 h (100 = growth as untreated, 0 = no growth, -100 = all killed)
What all share (conditions): 10 µM unless noted

About 83,000 compounds went through this panel and 20% of them were active in at least one assay; those are over-represented in the sample as a whole.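 Testing used 96-well plates and a 48-hour single-concentration exposure. Example: -40 means 40% of the starting cells died.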 Unmarked numbers belong to inactive results. Calls of active or inactive are those of the source. The calls were made as follows: active = growth percent below 10; inactive = the rest.

Turning to `O=C1C2=C(C(=O)c3c(O)ccc(O)c31)N(c1cccnc1)Cc1ccccc1O2`, the growth with T-47D breast is -28.4% (active); with BT-549 breast, -54.1% (active); with MDA-MB-435 melanoma, -14.2% (active); in the experiment on SW-620 colon, -45.9% (active); in the experiment on MCF7 breast it was -18% (active); in the experiment on HCT-116 colon, -71% (active). Besides, the growth in the experiment with HCC-2998 colon was -31.2% (active); with KM12 colon, -4.03% (active).
Turning to `O=C1Nc2ccc(Br)cc2C1=N/C=c1\[nH]c(=O)/c(=C/c2ccc(Cl)cc2)s1`, the growth was 80% in the experiment on T-47D breast; 99.8% with BT-549 breast; 104% in the experiment on MDA-MB-435 melanoma; 104% in the experiment with SW-620 colon; 86.6% with MCF7 breast; 87.9% in the experiment on HCT-116 colon. Further, the results for the growth in the experiment on HCC-2998 colon and in the experiment on KM12 colon were 118% and 107%, respectively.
Take `CCN(CC)CCCC(C)N=c1cc(Nc2cc(=NC(C)CCCN(CC)CC)c3cc(OC)ccc3o2)oc2ccc(OC)cc12` (stereo not drawn): the growth in the experiment on T-47D breast was 25.8%; in the experiment with BT-549 breast, -69.4% (active); in the experiment with MDA-MB-435 melanoma, -87.4% (active); with SW-620 colon it was -2.14% (active); in the experiment on MCF7 breast, -26.8% (active); in the experiment on HCT-116 colon, -21.2% (active). The values for the growth with HCC-2998 colon and in the experiment with KM12 colon were -88.9% (active) and -4.99% (active), respectively.
With `CC(Cc1nnc(SCC(=O)Nc2ccc(I)cc2)n1N)c1ccccc1` (stereo not drawn), the growth is 71.2% in the experiment with T-47D breast; 97.4% in the experiment on BT-549 breast; 99.9% with MDA-MB-435 melanoma; 95.5% in the experiment with SW-620 colon; 93.4% in the experiment with MCF7 breast; 68.6% in the experiment on HCT-116 colon. The growth was 86.7% in the experiment on HCC-2998 colon and 95.8% in the experiment with KM12 colon.
For the molecule `COc1ccccc1CNCCCN1C(=O)c2ccc3c4c(ccc(c24)C1=O)C(=O)N(CCCNCCCCNCCCCN)C3=O`, the growth with T-47D breast is -1.05% (active); in the experiment with BT-549 breast, 102%; in the experiment with MDA-MB-435 melanoma it was -59.7% (active); with SW-620 colon it was 2.99% (active); in the experiment with MCF7 breast, -34.9% (active); with HCT-116 colon it was 3.34% (active). Moreover, the growth with HCC-2998 colon was -4.93% (active); in the experiment on KM12 colon, 5.46% (active).
`O=C(O)c1ccc(-n2c(=O)c3ccccc3c3ccccc3c2=O)cc1`: the growth in the experiment on T-47D breast was 92.8%; in the experiment on BT-549 breast it was 107%; in the experiment on MDA-MB-435 melanoma, 103%; in the experiment on SW-620 colon, 110%; in the experiment with MCF7 breast it was 96.3%; with HCT-116 colon, 104%. Moreover, the results for the growth in the experiment with HCC-2998 colon and in the experiment on KM12 colon were 110% and 104%, respectively.
With `COc1ccc([N+](=O)[O-])c(/C=C/C(=O)c2ccccn2)c1`, the growth is 91.8% with T-47D breast; 94.2% in the experiment with BT-549 breast; 94.5% in the experiment with MDA-MB-435 melanoma; 16.9% in the experiment on SW-620 colon; 67% with MCF7 breast; 1.9% (active) in the experiment with HCT-116 colon. Further, the results for the growth with HCC-2998 colon and in the experiment with KM12 colon were 120% and 84.5%, respectively.
Take `Cc1ccccc1C(=O)c1ccccc1C(=O)O`: the growth in the experiment with T-47D breast is 107%; in the experiment with BT-549 breast, 106%; with MDA-MB-435 melanoma it was 105%; in the experiment with SW-620 colon, 102%; with MCF7 breast it was 100%; with HCT-116 colon, 103%. Besides, the growth in the experiment on HCC-2998 colon was 105%; in the experiment with KM12 colon it was 107%.
`Cc1cccc(NC(=O)c2sc3nc4c(cc3c2N)CCC4)c1C`: the growth in the experiment with T-47D breast is 64%; with BT-549 breast, 61.7%; in the experiment with MDA-MB-435 melanoma, -26.9% (active); in the experiment on SW-620 colon, 28.6%; in the experiment with MCF7 breast, 13%; in the experiment on HCT-116 colon, 19.7%. Besides, the growth in the experiment on HCC-2998 colon is 33.1%; in the experiment with KM12 colon, 12.2%.
On to `CCC1CCc2nc3sc(C(=O)Nc4ccccc4F)c(N)c3cc2C1` (stereo not drawn), for which the growth in the experiment on T-47D breast was 87.4%; in the experiment on BT-549 breast it was 76%; with MDA-MB-435 melanoma, -15.5% (active); in the experiment on SW-620 colon, 36.4%; with MCF7 breast it was 18.9%; in the experiment with HCT-116 colon, 63.8%. The results for the growth in the experiment on HCC-2998 colon and in the experiment with KM12 colon were 91.6% and 35.3%, respectively.
Take `COc1ccc2c(c1)NC(=O)CN2c1nc(NC2CC2)nc2ccccc12`: the growth in the experiment on T-47D breast is 13.2%; with BT-549 breast, -17% (active); in the experiment on MDA-MB-435 melanoma it was -36% (active); in the experiment with SW-620 colon, 23.6%; in the experiment with MCF7 breast, 9.56% (active); in the experiment on HCT-116 colon it was 0.461% (active). Also, the growth with HCC-2998 colon was 6.95% (active); with KM12 colon, 3.45% (active).
As for `c1ccc2c(c1)Oc1ccccc1C2C1c2ccccc2Oc2ccccc21`, the growth in the experiment on T-47D breast is 81.4%; in the experiment on BT-549 breast, 106%; in the experiment with MDA-MB-435 melanoma it was 99.4%; with SW-620 colon it was 97.7%; with MCF7 breast, 95.4%; in the experiment on HCT-116 colon, 84.2%. For the same molecule, the growth in the experiment with HCC-2998 colon is 99.9%; in the experiment with KM12 colon it was 95.2%.
`Nc1c(C(=O)Nc2ccccc2)sc2nc3c(cc12)CCC3`: the growth was 101% with T-47D breast; 81.7% with BT-549 breast; -1% (active) in the experiment with MDA-MB-435 melanoma; 53.1% in the experiment with SW-620 colon; 51.8% in the experiment on MCF7 breast; 66.6% in the experiment with HCT-116 colon. Besides, the growth with HCC-2998 colon is 89.4%; in the experiment on KM12 colon, 52.8%.
`CCC(c1cccc(Br)c1)C(C(=O)O)c1ccc(OC)cc1` (stereo not drawn): the growth in the experiment on T-47D breast is 108%; in the experiment with BT-549 breast, 113%; in the experiment with MDA-MB-435 melanoma, 29.9%; in the experiment on SW-620 colon, 93.2%; with MCF7 breast it was 93%; in the experiment on HCT-116 colon, 112%. In addition, the values for the growth with HCC-2998 colon and in the experiment with KM12 colon were 93.5% and 83.3%, respectively.
In the case of `COc1ccc(Cl)cc1NC(N)=S`, the growth with T-47D breast was 96.3%; with BT-549 breast it was 107%; in the experiment with MDA-MB-435 melanoma it was 104%; in the experiment on SW-620 colon it was 104%; in the experiment with MCF7 breast, 96.2%; with HCT-116 colon, 102%. The results for the growth with HCC-2998 colon and with KM12 colon were 102% and 105%, respectively.
As to `CCCS(=O)(=O)c1nc(NC2CC2)cc(-c2ccc3c(ccn3C3CC(C)(C)NC(C)(C)C3)c2)n1`, the growth with T-47D breast was -74.3% (active); in the experiment with BT-549 breast, -35.7% (active); in the experiment on MDA-MB-435 melanoma, 11.5%; in the experiment on SW-620 colon, -61.6% (active); with MCF7 breast it was -80.5% (active); in the experiment on HCT-116 colon it was -78.2% (active). For the same molecule, the growth in the experiment with HCC-2998 colon is 1.29% (active); in the experiment on KM12 colon it was 6.05% (active).
